SUMO Mot1 rescue = SUMOylation pathway inhibition by Mot1-301 growth rescue; S. cerevisiae Mot1-301 growth rescue, ATP luminescence, 38.5C; percent above DMSO median, 100 means doubled; growth rescue, % at 18.8 µM; actives 1% (n = 320,000); AID 2716;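 active = every valid replicate shows activation above 250% relative to neutral control wells; inactive = the rest, any valid replicate at or below 250%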;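 note: OY570 slx delta 5 strain wells were the positive control but not used for scaling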
Cardio protect = protects H9c2 cardiomyocytes from peroxide injury; actives 0.63% (n = 360,000); AID 588492; protection from H2O2 cell death, % at 20 µM; H2O2 injury protection, ATPLite, 2 h;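 active = compounds giving at least 50% protection of heart cells from peroxide-induced death in the single-dose screen, raw or plate-pattern-corrected value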;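 note: 0% = DMSO wells with peroxide and 100% = DMSO wells without peroxide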
CR mimetic SO = caloric restriction mimetics inhibiting age-related superoxide in yeast. S. cerevisiae aged cells, superoxide DHE fluorescence; stronger effect = lower value. superoxide response (% of plate mean), % at 10 µM. actives 0.18% (n = 330,000);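 active = superoxide response under a set limit, about three screen SD below normal, cut at about 65% in these data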;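 note: yeast aged for seven days with compound at 30 °C before DHE staining; 100% = average MFI of all compound-treated wells on the plate with controls excluded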
FAS-TE inh = blocks the thioesterase domain of human fatty acid synthase; P49327; recombinant FAS-TE, OMFH fluorogenic substrate, fluorescence endpoint; inhibition, % at 15 µM; actives 0.67% (n = 360,000); AID 602261;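 active = compounds whose normalised, plate-corrected inhibition of enzyme fluorescence in the single-dose primary screen is 50% or more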;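 note: 0% = DMSO with enzyme and 100% = substrate without enzyme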
Target sequence (P49327 whole entry, looked up, the tested form may be a part): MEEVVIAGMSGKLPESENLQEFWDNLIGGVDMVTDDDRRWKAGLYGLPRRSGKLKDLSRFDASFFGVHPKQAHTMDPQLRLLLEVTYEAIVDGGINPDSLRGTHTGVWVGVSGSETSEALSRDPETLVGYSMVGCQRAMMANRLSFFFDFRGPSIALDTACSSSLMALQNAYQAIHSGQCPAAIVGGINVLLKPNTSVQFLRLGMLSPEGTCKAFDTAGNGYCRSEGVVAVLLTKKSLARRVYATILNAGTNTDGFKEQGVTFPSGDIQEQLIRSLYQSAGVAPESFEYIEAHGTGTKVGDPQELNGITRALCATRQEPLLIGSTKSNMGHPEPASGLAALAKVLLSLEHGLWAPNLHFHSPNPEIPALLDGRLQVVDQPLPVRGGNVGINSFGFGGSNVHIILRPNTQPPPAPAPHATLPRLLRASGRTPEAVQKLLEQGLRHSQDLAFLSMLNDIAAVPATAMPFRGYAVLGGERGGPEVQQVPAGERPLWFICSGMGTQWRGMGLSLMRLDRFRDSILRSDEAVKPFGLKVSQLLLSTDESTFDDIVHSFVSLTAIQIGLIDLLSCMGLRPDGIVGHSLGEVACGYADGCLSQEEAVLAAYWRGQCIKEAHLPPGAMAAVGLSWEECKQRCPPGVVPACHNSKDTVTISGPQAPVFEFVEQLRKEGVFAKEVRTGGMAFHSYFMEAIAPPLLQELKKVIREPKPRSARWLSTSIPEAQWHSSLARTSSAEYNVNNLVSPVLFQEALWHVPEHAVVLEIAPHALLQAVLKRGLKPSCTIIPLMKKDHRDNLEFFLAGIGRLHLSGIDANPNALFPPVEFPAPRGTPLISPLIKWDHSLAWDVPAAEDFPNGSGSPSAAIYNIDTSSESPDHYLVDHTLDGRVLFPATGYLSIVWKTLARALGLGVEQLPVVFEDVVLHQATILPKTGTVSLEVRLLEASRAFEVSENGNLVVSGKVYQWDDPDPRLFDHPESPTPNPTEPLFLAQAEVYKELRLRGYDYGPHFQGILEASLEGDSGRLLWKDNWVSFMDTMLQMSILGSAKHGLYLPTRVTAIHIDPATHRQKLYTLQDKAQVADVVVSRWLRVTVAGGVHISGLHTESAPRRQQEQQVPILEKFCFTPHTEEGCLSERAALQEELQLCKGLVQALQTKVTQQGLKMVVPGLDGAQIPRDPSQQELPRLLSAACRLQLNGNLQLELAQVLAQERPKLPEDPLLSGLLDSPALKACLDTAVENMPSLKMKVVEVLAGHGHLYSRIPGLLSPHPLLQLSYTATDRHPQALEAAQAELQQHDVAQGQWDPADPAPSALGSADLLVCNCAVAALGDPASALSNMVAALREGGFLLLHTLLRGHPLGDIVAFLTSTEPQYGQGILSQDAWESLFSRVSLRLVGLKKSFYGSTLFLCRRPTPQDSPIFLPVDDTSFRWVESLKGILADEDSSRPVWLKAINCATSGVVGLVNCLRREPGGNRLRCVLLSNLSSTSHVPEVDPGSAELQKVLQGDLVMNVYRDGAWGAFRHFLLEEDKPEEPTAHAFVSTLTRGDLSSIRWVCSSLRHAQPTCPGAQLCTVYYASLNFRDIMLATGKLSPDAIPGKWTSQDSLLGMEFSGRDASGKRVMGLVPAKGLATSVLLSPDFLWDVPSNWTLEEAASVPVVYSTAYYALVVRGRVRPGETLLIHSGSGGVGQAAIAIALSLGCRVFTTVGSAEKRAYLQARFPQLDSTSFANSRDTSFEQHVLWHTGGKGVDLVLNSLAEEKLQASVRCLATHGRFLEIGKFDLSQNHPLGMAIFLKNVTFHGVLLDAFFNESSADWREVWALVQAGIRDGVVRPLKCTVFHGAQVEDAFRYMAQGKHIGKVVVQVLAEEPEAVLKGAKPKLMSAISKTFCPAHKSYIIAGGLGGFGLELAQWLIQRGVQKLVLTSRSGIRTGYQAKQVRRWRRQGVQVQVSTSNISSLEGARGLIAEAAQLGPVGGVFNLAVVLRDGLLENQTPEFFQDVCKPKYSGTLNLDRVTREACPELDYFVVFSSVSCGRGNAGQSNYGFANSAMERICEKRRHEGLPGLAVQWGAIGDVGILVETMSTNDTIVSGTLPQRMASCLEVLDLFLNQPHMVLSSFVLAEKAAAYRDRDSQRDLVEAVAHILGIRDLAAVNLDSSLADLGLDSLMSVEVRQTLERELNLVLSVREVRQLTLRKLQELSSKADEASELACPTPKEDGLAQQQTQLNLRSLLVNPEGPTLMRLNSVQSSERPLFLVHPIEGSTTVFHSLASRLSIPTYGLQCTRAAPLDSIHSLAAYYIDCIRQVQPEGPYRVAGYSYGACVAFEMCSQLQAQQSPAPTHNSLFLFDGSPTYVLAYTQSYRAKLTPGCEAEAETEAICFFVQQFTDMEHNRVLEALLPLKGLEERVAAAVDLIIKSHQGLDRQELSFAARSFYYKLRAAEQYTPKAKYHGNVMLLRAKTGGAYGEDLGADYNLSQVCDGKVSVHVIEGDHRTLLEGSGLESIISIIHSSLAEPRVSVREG
aDG glyco up = increases alpha dystroglycan glycosylation | Pro5-aDG cells, alpha-DG glycosylation AlphaScreen (IIH6); 0% Pro5, 100% B10-LARGE cell signal | activation, % at 10 µM | actives 0.22% (n = 360,000);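 active = activation of at least 8% versus controls, or a plate z-score of at least 8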;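 note: Pro5 are CHO cells carrying HIG-tagged alpha-DG that lacks glycosylation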
MPTP block = inhibitors of mitochondrial permeability transition pore. isolated mouse mitochondria, Ca2+ swelling absorbance, 30 min. inhibition, % at 10 µM. actives 1.4% (n = 360,000);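 active = inhibition of 50% or more, scaled per plate between neutral and stimulator controls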;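 note: 0% = DMSO wells given calcium and 100% = 1 mM EGTA wells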
Active calls of the source: *; · = not tested or not shown. A selection: hits, their analogues and other compounds. The true share with any hit is near 3.8%.

SMILES	SUMO Mot1 rescue	Cardio protect	CR mimetic SO	FAS-TE inh	aDG glyco up	MPTP block
CCOC(=O)N1CCc2c(sc(NC(=O)CN3CCOCC3)c2C(=O)Nc2ccccc2)C1	37.2	50.0*	109.8	3.9	-0.7	-3.9
O=C(c1ccc(=O)[nH]c1)N(c1ccccc1)C(CCc1ccccc1)c1nc2ccccc2[nH]1 (configuration not stated)	·	1.6	·	-2.6	0.1	-1.3
COC(=O)c1ccc(Cn2nnc3c(=O)[nH]c(C4CCCN(S(=O)(=O)c5ccccc5)C4)nc32)cc1 (configuration not stated)	14.9	60.9*	87.9	11.8	0.5	-1.9
CCOc1ccc(NC(=O)CSc2nnnn2-c2ccc(C(N)=O)cc2)cc1	264.0*	-3.0	107.0	-6.6	-0.1	4.8
CC(C)CNC(=O)C1(C)CCN1C(=O)c1ccc(C(C)(C)C)cc1 (configuration not stated)	·	-18.1	·	1.0	0.4	0.9
C/C(=N/NC(=O)c1cc(C)[nH]n1)c1ccncc1	-23.0	3.7	102.9	-1.6	-0.1	0.1
COc1ccc(/C=C2\SC(=O)N(CCCC(=O)Nc3ccc(C(=O)O)cc3)C2=O)cc1OC	0.6	1.5	96.7	-5.8	0.1	-1.0
Cc1cc(C)cc(OCC(=O)NNC(=O)c2ccccn2)c1	206.4	78.2*	103.3	-4.3	0.8	-3.4
COc1ccc(C)cc1-n1nnnc1SCc1nc(N)nc(N(C)C)n1	·	-18.4	·	-4.3	-0.4	-1.5
COc1ccc(CCC(=O)Nc2ccc(S(=O)(=O)N3CCCC3)cc2)cc1OC	13.9	3.6	85.3	-2.5	-0.2	-1.0
Oc1cccc(/C=N/n2c(C3CCCCC3)n[nH]c2=S)c1	3.2	0.2	93.1	1.6	-0.1	0.7
Cc1cc(NC(=O)C(C)SCC(=O)NCc2ccc(F)cc2)no1 (configuration not stated)	·	0.0	119.8	-8.1	0.5	-0.1
CC(C)N(C)Cc1nnnn1CC(=O)N(C)Cc1cccc(Cl)c1	243.3	5.9	103.9	-1.3	0.0	0.1
C=CCn1c(CNc2ccccc2)nnc1SCC(=O)N/N=C/c1ccccc1O	10.8	62.6*	94.4	9.4	0.4	-5.4
CCC1(CC)NC(=O)N(CC(=O)OCC(=O)Nc2ccccc2OC(F)F)C1=O	-7.9	2.7	92.4	0.2	-0.2	-0.1
Cc1ccc(C)n1-c1ccc(N2CCOCC2)cc1	-2.4	2.8	108.3	-6.7	-0.3	-0.2
Cc1ccc(NCc2nc3ccccc3n2C)cc1C	2.0	-7.2	98.2	2.2	-0.2	-0.2
CCOC(=O)C1CCN(C(=O)c2c(C)oc3c2C(=O)c2ccccc2C3=O)CC1	-11.3	-27.6	123.2	-6.1	4.3*	-2.5
C/C(=N\NC(=O)CSCc1ccc([N+](=O)[O-])cc1)c1ccccc1O	23.2	63.1*	112.2	20.1	0.4	6.2
O=[N+]([O-])c1ccc(NCCCc2ccccc2)cc1	·	-7.6	·	24.5	0.2	15.6
Oc1ccc(/C=N/NC(=S)N2CCOCC2)cc1	-2.6	-12.3	126.9	-3.9	0.8	-0.1
COc1cccc(/C=N\NC(=O)C2C(=O)NCC2c2ccccc2)c1O (configuration not stated)	-13.6	72.5*	100.1	0.1	0.8	-0.7
CC(C)NC1=C(Cl)C(=O)c2ccccc2C1=O	-1.2	-14.0	150.1	4.4	6.3*	1.7
Nn1c(SCc2ccc([N+](=O)[O-])cc2)nc2ccccc2c1=O	26.1	-0.3	102.8	32.2	0.0	1.4
COc1cccc(CNC(=O)CCCCCNC(=O)N2CCn3c2nc2ccccc23)c1	-4.4	2.1	88.0	-5.7	-0.2	-0.9
SMILES	SUMO Mot1 rescue	Cardio protect	CR mimetic SO	FAS-TE inh	aDG glyco up	MPTP block
O=C1c2cccnc2Oc2ccc(Cl)cc2N1Cc1ccc(F)cc1	5.1	63.4*	115.1	29.7	0.5	3.0
CC(O)(c1ccc(F)c(F)c1)c1nc(-c2cnc3ccccc3c2)cs1 (configuration not stated)	·	-14.1	·	19.0	0.2	1.2
COc1ccc(CCN(C)Cc2ccc(C(=O)Nc3ccccc3)cc2)cc1OC	-14.2	-2.8	96.9	-3.6	-0.2	1.1
CC(OC(=O)Cc1n[nH]c(=O)c2ccccc12)C(=O)Nc1ccccc1[N+](=O)[O-] (configuration not stated)	0.9	72.5*	107.4	-4.5	0.6	-0.2
O=C1c2ccccc2C(=O)N1OS(=O)(=O)c1ccccc1	128.4	·	110.9	·	·	·
Cc1ccc(C)c(C(=O)Nc2cc(C)nn2-c2nc(C)cc(C)n2)c1	10.9	50.2*	85.2	2.9	1.0	-2.8
CCOC(=O)Cc1n[nH]c(=O)c2ccccc12	-11.6	69.3*	97.5	-10.4	-0.2	-0.5
COC(=O)Cc1n[nH]c(=O)c2ccccc12	-8.5	59.2*	127.3	-3.6	0.1	1.5
CC(OC(=O)c1cc2c(ccc3ccccc32)oc1=O)c1nc2ccccc2s1 (configuration not stated)	21.0	68.8*	100.9	22.7	0.0	2.0
COc1cccc(NC(=S)Nc2ccc(F)cc2)c1	-0.3	0.5	94.8	-1.5	-0.2	1.1
O=C(NC(O)C(=O)c1cccs1)c1cccnc1 (configuration not stated)	-10.8	83.2*	116.7	-1.6	-0.4	2.5
CCn1c(SCC(=O)N2CCN(c3ccccc3)CC2)nc2c(c1=O)SC(C)C2 (configuration not stated)	-4.3	58.5*	103.7	2.2	1.5	-0.8
Cc1nn2c(-c3cccc(NC(=O)c4ccco4)c3)nnc2c2ccccc12	-7.0	80.2*	97.4	0.9	-0.5	1.8
O=c1oc2ccc3ccccc3c2cc1-c1nnc(-c2ccccc2)o1	5.9	80.5*	112.5	8.3	-0.1	0.6
CC(C)NC[C@H](O)COc1ccc(CC(N)=O)cc1	-24.2	-6.2	95.2	-2.8	-0.1	·
COc1ccc(-n2cc(-c3ccccc3)c3c(N4CCOCC4)ncnc32)cc1	179.7	58.5*	104.9	37.8	-0.1	0.4
CCOc1ccc(C(=O)N/N=C/c2cccc3cccnc23)cc1	-4.8	14.9	92.7	3.0	0.5	-0.3
O=C(NCc1ccccc1)C1CCN(S(=O)(=O)c2cc([N+](=O)[O-])ccc2Cl)CC1	1.0	-0.8	97.8	26.8	0.5	1.6
FC(F)(F)c1nnc2ccc(N3CCCC3)nn12	-4.3	51.5*	94.2	0.7	0.5	-1.1
N#Cc1ccsc1NC(=O)CN1CCN(c2ccccn2)CC1	-3.1	10.7	93.0	-5.6	0.1	1.6
Cc1ccccc1NC1(C#N)C(=O)Nc2ccccc21 (configuration not stated)	347.9*	-4.2	110.8	-2.9	0.7	0.3
